# Compounds with a hit are over-represented: about 15% of the library has one in this group of screens.
# VP16 counter = VP16 counterscreen qHTS for inhibitors of ROR gamma transcriptional activity; Potency, µM (titrated, usually from 53.6 µM), without a hit: at the top dose activity, negative = inhibition, hits mostly inhibitors; AID 2546, 2010; Drosophila S2 Gal4-VP16 UAS-luciferase, luminescence, 20 h; 3.5% of 310,000 active;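 also: Gal4-VP16 expression switched on by copper sulfate through the metallothionein promoter; nearly all actives have a fitted effect of over 50% in size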
# DT40 TDP1 CPT = qHTS for Inhibitors of human tyrosyl-DNA phosphodiesterase 1 (TDP1): qHTS in cells in presence of CPT; chicken DT40 Tdp1-/-;hTDP1 cells + 20 nM CPT, ATP luminescence, 48 h; Potency, µM (top dose mostly 46.2 µM), for the others: top-dose activity change, negative = growth inhibition, actives largely listed as inhibitors; 12% of 420,000 active; AID 686979, 2013; also: nearly all actives have a fitted effect of over 55% in size
#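 Chicken DT40 Tdp1-/- cells stably complemented with human TDP1 were seeded at 400 cells/well in medium containing 20 nM camptothecin, exposed to pin-transferred compounds, and grown at 37 °C for at least 48 hr. Viability was read as ATP luminescence.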
# ELG1 DNA repair = qHTS screen for small molecules that inhibit ELG1-dependent DNA repair in human embryonic kidney (HEK293T) cells expressing luciferase-tagged ELG1. HEK293T ELG1-luciferase reporter, luminescence, 16 h; DNA damage induced by 5-fluorouridine. Potency, µM (top dose mostly 46.1 µM), for the others: at the top dose activity change, negative = inhibition, actives largely listed as inhibitors. 2.3% of 330,000 active; also: nearly all actives have a fitted effect of over 55% in size
#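 Overnight (16 hr) co-exposure of 2,000 cells/well to 5-fluorouridine and compound at 37 °C preceded detection. Luciferase was quantified via ONE-Glo luminescence; loss of signal denotes inhibition.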
# ALOX12 inh = Primary qHTS assay for inhibitors of human arachidonate 12S-lipoxygenase (ALOX12): Round 2; Polyunsaturated fatty acid lipoxygenase ALOX12 (Homo sapiens), P18054; purified 12hLO, xylenol orange hydroperoxide absorbance; Potency, µM (top dose mostly 108 µM), for inactives: at the top dose activity change, negative = inhibition, actives largely listed as inhibitors; 1.1% of 580,000 active; AID 1671190, 2021
# Target sequence (P18054 whole entry, looked up): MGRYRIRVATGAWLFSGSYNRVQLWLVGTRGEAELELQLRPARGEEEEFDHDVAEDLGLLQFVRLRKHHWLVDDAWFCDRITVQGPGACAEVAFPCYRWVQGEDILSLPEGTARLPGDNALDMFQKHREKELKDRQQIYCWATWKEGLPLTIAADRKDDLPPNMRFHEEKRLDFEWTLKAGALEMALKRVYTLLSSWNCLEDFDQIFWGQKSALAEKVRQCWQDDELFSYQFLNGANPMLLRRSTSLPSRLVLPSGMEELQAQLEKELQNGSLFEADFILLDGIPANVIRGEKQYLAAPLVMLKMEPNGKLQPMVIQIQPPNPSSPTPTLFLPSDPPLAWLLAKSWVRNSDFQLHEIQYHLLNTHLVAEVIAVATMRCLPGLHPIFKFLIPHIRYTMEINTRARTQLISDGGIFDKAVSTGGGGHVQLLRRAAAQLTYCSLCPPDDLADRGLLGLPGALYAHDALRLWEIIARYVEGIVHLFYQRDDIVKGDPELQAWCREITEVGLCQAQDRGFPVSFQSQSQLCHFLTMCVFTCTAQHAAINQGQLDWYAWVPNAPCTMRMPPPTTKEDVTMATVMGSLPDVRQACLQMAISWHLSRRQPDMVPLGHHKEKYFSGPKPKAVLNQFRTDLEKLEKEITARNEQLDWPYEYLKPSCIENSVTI
#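 Hydroperoxide product was detected by ferrous iron/xylenol orange as the 573 to 405 nm absorbance ratio. Arachidonic acid at 40 uM (final) was turned over for 30 min at room temperature by 150 nM human 12hLO, pH 7.0 Hepes buffer, after 15 min compound preincubation.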
# RORg inh = qHTS for inhibitors of ROR gamma transcriptional activity | Potency, µM (titrated, usually from 53.6 µM), for inactives: at the top dose activity change, negative = inhibition, hits mostly inhibitors | 5.4% of 310,000 active | Drosophila S2 Gal4-RORgamma UAS-luciferase reporter, 20 h; also: nearly all actives have a fitted effect of over 60% in size
#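 Stably transfected Drosophila Schneider cells are the test system, with ROR gamma fused to Gal4 and luciferase under UAS control; luminescence is read after 20 hr of 700 uM copper sulfate induction at ambient temperature.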
# DT40 TDP1 no CPT = qHTS for Inhibitors of human tyrosyl-DNA phosphodiesterase 1 (TDP1): qHTS in cells in absence of CPT | DT40 Tdp1-/- hTDP1 cells, no CPT, ATP luminescence, 48 h | Potency, µM (titrated, usually from 46.2 µM), for the others: top-dose activity change, negative = growth inhibition, actives largely listed as inhibitors | 15% of 420,000 active | AID 686978, 2013; also: nearly all actives have a fitted effect of over 55% in size
#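 Growth of hTDP1-complemented DT40 Tdp1-knockout cells is measured by ATP luminescence after at least 48 hr compound exposure at 37 °C, with DMSO substituting for the 20 nM CPT used in the parallel screen.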
# * marks the source's active call; other numbers are inactive results; ? = inconclusive; · = not tested or not shown; ! = a repeat was not active; [ ] = another dose, or the depositor's remark. Calls follow the shape of the dose curve; as a rule, active = well fitted curve in the direction sought with a large enough effect; inconclusive = small, poorly fitted or top-dose-only effect, or another doubt; inactive = no such curve, though single readings can be large; an effect the other way counts as inactive or inconclusive. % is scaled to controls: 0 for no effect and ±100 for the full control effect; potency is read from the fitted curve at half-maximal effect.
SMILES,VP16 counter,DT40 TDP1 CPT,ELG1 DNA repair,ALOX12 inh,RORg inh,DT40 TDP1 no CPT
CCOC(=O)c1cccc(NC(=O)CC2C(=O)N(c3ccc(Cl)cc3)C(=O)N2C2CCCC2)c1 (stereo not drawn),·,21µM*,·,?,·,18µM*
CCOC(=O)c1c(NC(=O)CSc2nc3ccccc3s2)sc(C(C)=O)c1C,?,7.3µM*,?,18%,-2%,16µM*
CCCCN(C(=O)c1ccc(-c2ccc(Cl)cc2)o1)c1c(N)n(CCC)c(=O)[nH]c1=O,·,-8%,10%,16µM*!,·,-7%
Cc1ccc(C)c(Cn2c3ccccc3c3cnn(CC(=O)NCCCN4CCCCC4)c(=O)c32)c1,-19%,?,0%,-20%,-14%,16µM*
Cc1ccc2c(c1)N(C(=O)CCC(=O)NCCCN1CCC(Cc3ccccc3)CC1)CCO2,-6%,?,-18%,2%,-22%,18µM*
O=C(O)c1cc(=O)c2c3nc4ccccc4oc-3cc(=O)c2[nH]1,13%,25µM*,·,·,1%,11µM*!
CN(C)S(=O)(=O)c1cccc(NC(=O)COc2ccccc2C(=O)NCc2ccccc2)c1,·,16µM*,?,-24%,·,?
Cc1ccc(S(=O)(=O)N2CCN(c3nc(-n4ccnn4)nc4ccccc34)CC2)cc1,·,13µM*,·,·,·,16µM*
CCOc1ccc(NC(=O)c2ccc3nc(C(C)C)oc3c2)cc1,·,21µM*,·,-25%,·,16µM*
COc1ccc2[nH]cc(CCNc3cc(-c4ccccc4Cl)ncn3)c2c1,-1%,?,·,16µM*,28%,3.7µM*
COc1ccc(-c2csc(/C(C#N)=C\c3ccc(OC)c([N+](=O)[O-])c3)n2)cc1,-7%,?,-13%,-21%,8%,?
CC(NC(=S)NCCN1CCOCC1)C12CC3CC(CC(C3)C1)C2 (stereo not drawn),-14%[10 µM],?,7%,-13%,5µM*,?
Cc1ccc(-c2cn3c(n2)CO[C@@H](CNCc2ccc(S(C)(=O)=O)cc2)C3)cc1,·,·,·,64%[176 µM],·,·
Cc1ccccc1S(=O)(=O)N1C[C@H]2CON(C)[C@H]2C[C@H]1c1cccc(Br)c1,·,-20%,·,13%,·,?
COc1ccc(OC)c(Nc2nc(N)c([N+](=O)[O-])c(N3CCOCC3)n2)c1,1%,?,?,15%,10%,?
Cc1c(Br)c([N+](=O)[O-])nn1CCCC(=O)Nc1sc2c(c1C#N)CCC2,2%,15µM*,-25%,?,?,16µM*
CSc1ccc(-c2ccc3c(c2)C(=O)N2CCN(C(=O)CC(C)(C)C)C[C@@H]2C(=O)N3)cc1,·,·,·,9%,·,·
Cc1noc(C)c1COC(=O)CCCNC(=O)c1ccc(Cl)cc1,-4%,6%,-15%,0%,16%,?
Cc1ccc(-c2nn3c(C)nnc3s2)cc1NC(=O)c1ccc(Br)o1,11%,?,-2%,?,-30%,-21%
C#CC(=O)N(c1cccc(OC)c1)C(C(=O)NC1CCCC1)c1cccs1 (stereo not drawn),5µM*,1µM*,21µM*,-5%,1.6µM*,2.3µM*
CCSc1nc2sc3c(c2c(=O)n1C1CCCCC1)CCN(C)C3,4%,16µM*,-24%,?,-4%,15µM*
O=C1CC(/C=C/c2ccccn2)=Nc2ccccc2N1,26%,?,?,-5%,6%,15µM*
Cc1ccc(CNC(=O)C2CC2)cn1,·,·,·,25%,·,·
CCN(c1ccccc1)S(=O)(=O)c1ccc(C(=O)Nc2nnc(CSC)o2)cc1,0.89µM*,?,?,-7%,0.35µM*,9.2µM*
COc1ccc(NC(=O)Cn2c(=O)n(Cc3ccc(C(=O)NCc4ccccc4Cl)cc3)c(=O)c3ccccc32)cc1OC,·,?,·,-5%,·,?
SMILES,VP16 counter,DT40 TDP1 CPT,ELG1 DNA repair,ALOX12 inh,RORg inh,DT40 TDP1 no CPT
CN1CCC(OC2CCN(C(=O)c3ccc(Cl)s3)CC2)CC1,·,·,·,12%,·,·
O=C(NCC(c1ccccc1)c1c[nH]c2ccccc12)c1cccs1 (stereo not drawn),·,·,·,-35%,·,·
COc1ccc(C(=O)NC(=S)Nc2ccc(N3CCOCC3)cc2)cc1Cl,7.9µM*,?,?,16µM*,4.5µM*,21µM*
Cc1nc(-c2c3n(c(=O)n(CC(=O)Nc4cccc(Cl)c4C)c2=O)CCCC3)no1,·,·,·,4%,·,·
COCC(=O)N1CCc2nc(C(C)C)nc(-c3ccc(O)cc3)c2C1,·,·,·,23%,·,·
CC(=O)N1NC(=Nc2ccccc2)SC1(C)C,?,?,-6%,0%,-16%,16µM*
Cc1[nH]n(-c2cccc3ccccc23)c(=O)c1/C=N/NC(=O)c1cccc([N+](=O)[O-])c1,3.5µM*,2.1µM*,?,45µM*,2.8µM*,1.3µM*
CC(C)c1cccc(-c2ccc3c(c2)S(=O)(=O)c2cccc(C(=O)NCc4ccccc4)c2C3=O)c1,·,?,?,-8%,·,23µM*
CCc1ccc(C2c3c(-c4ccccc4O)n[nH]c3C(=O)N2Cc2ccncc2)cc1 (stereo not drawn),·,15µM*,·,-19%,·,13µM*
CCn1c(=O)c2sccc2n2c(CCCC(=O)N3CCN(c4ccccc4OC)CC3)nnc12,·,?,·,-19%,·,?
CC1=CC(C)(C)NC(=S)N1c1ccc(Cl)cc1,·,-22%,·,-8%,·,?
O=[N+]([O-])c1cc(/C=N/Nc2nc3ccccc3[nH]2)c(O)cc1O,3.2µM*,4.6µM*,?,?,3.5µM*,4.6µM*
Cc1ccc(Nc2nc(N3CCOCC3)c3ccccc3n2)cc1,?,21µM*,?,?,23%,21µM*
Cc1ccc(C)c(C(=O)COc2ccc(C)nc2[N+](=O)[O-])c1,?,7.3µM*,9%,-22%,?,15µM*
COc1ccc(NC(=O)N2C[C@@H]3C[C@H](C2)c2ccc(NC(=O)c4ccccn4)c(=O)n2C3)cc1,·,·,·,79%,·,·
CCOC(=O)C1(Cc2ccccc2C)CCCN(Cc2nccn2CC)C1 (stereo not drawn),·,·,·,50%,·,·
Cc1ccccc1C1=CCN(c2ncc(NC(=O)c3ccc(Cl)cc3)cc2C(=O)O)CC1,·,?,·,41%,·,23µM*
Cc1cc(C)c2c(CN3CCN(c4ccccn4)CC3)cc(=O)oc2c1,·,·,·,-9%,·,·
CCCC(=O)Nc1cc(-c2ccccc2OC)[nH]n1,·,·,·,-4%,·,·

# Bioassay records deposited in PubChem by National Center for Advancing Translational Sciences (NCATS).
